Source: the supplement of paper PMC11172423

What follows are compounds tested on Madurella mycetomatis MM55 (assay: growth relative to untreated control; higher = less inhibition, active = 20 or less). Conditions: 100 µM.
Method in brief: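 Growth was expressed as metabolic activity relative to the untreated growth control, with both corrected using a blank of medium plus dye. Hyphal fragments of M. mycetomatis MM55 or F. senegalensis CBS197.79 were suspended to 68–72% transmission at 660 nm in colourless RPMI 1640 containing L-glutamine and MOPS. In 96-well plates they were exposed to compound at 100 or 25 µM for 7 days at 37 °C, and viability was read with MTS (2 h, 490 nm) or resazurin (600 nm).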

Q: For `N#CCNC(=O)c1cnccc1C(F)(F)F`, which growth is on record?
A: 142% (inactive)

Q: For `CCc1nn(C)c(C(=O)NCc2ccc(Oc3ccc(C)cc3)cc2)c1Cl`, which growth is on record?
A: 120% (inactive)

Q: For `CC[C@H]1CN2CCc3cc(OC)c(OC)cc3[C@@H]2C[C@@H]1C[C@H]1NCCc2cc(OC)c(OC)cc21`, which growth is on record?
A: 43.6% (inactive)

Q: For `O=C(NC(=O)c1c(F)cccc1F)Nc1ccc(Cl)c(Oc2ncc(C(F)(F)F)cc2Cl)c1`, which growth is on record?
A: 149% (inactive)

Q: How did the growth turn out when `CCN(Cc1ccc(Cl)nc1)/C(=C/[N+](=O)[O-])NC` was run?
A: 132% (inactive)

Q: `Cc1nc(N(C)C)nc(OC(=O)N(C)C)c1C` was tested. Which growth did it give?
A: 137% (inactive)

Q: How did the growth turn out when `CC1(C)CNC(=NN=C(C=Cc2ccc(C(F)(F)F)cc2)C=Cc2ccc(C(F)(F)F)cc2)NC1` was run?
A: 106% (inactive)

Q: How did the growth turn out when `CC(C)Nc1cc2c(cn1)nc(Nc1cc(Cl)cc(C(F)(F)F)c1)n2C1CCNC1` (centres undefined) was run?
A: 6.36% (active)

Q: With `CNC(=O)Oc1ccccc1OC(C)C` as the compound, how does the growth read?
A: 129% (inactive)

Q: `CC(C)(C#N)NC(=O)c1cc(Cl)cc(Cl)c1NC(=O)c1cc(Cl)nn1-c1ncccc1Cl` was tested. Which growth did it give?
A: 116% (inactive)

Q: How did the growth turn out when `FC(F)(F)c1cc(Cl)cc(Nc2nc3cnc(OC4CCC4)cc3n2[C@@H]2CCNC2)c1` was run?
A: 64% (inactive)

Q: `CN1C(=O)C(C(=O)Nc2ccc(Cl)c(Cl)c2)C(=O)N(C)C1=O` was tested. Which growth did it give?
A: 10.4% (active)

Q: How did the growth turn out when `CC1(Nc2ncc3nc(Nc4cc(Cl)cc(C(F)(F)F)c4)n(C4CCNC4)c3n2)CC1` (centres undefined) was run?
A: 6.62% (active)

Q: How did the growth turn out when `CCOc1ccc(C(C)(C)COCc2cccc(Oc3ccccc3)c2)cc1` was run?
A: 116% (inactive)
